From PubChem
IP6K1 inhibitor = blocks human inositol hexakisphosphate kinase 1 | hit rate 0.81% among 140,000 | activity change, % (series mostly up to about 58 µM) | AID 1645851 | Q92551 | IP6K1 kinase, ADP-Glo luminescence, 2 h; stronger effect = lower value; in the data active means activity change below about -25%
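ADP-Glo luminescence measures ADP made by human IP6K1 during a 2 h RT reaction with ATP/IP6 (mix at 1.3 mM/130 uM); top library doses 57.5 and 19.1 uM final.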
KDM5B inhibitor = inhibitors of human KDM5B histone demethylase; KDM5B demethylase, FDH-coupled NADH fluorescence (FDH is formaldehyde dehydrogenase); hit rate 2.6% among 220,000; Potency, µM (doses to about 57.7 µM), most hits filed as inhibitors; AID 1347165; further: nearly all actives have a fitted effect of over 70% in size
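Inhibition is measured as reduced NADH fluorescence generation from FDH coupling to formaldehyde release. Truncated KDM5BΔAP at 200 nM final acts on H3K4me3 peptide (12.5 µM in substrate mix) in pH 7.5 HEPES buffer with Tween-20, 30 min, room temperature.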
IP6K1 conf = human IP6K1 inhibition, confirmatory; shares compounds with IP6K1 inhibitor; recombinant IP6K1 kinase, ADP-Glo luminescence, 2 h; Potency, µM (top dose mostly 49 µM), usual class: inhibitors; hit rate 13% among 1,200; AID 1645852; further: nearly all actives have a fitted effect of over 65% in size
Hits are given with their value; - = inactive; ? = inconclusive; . = no result given. Sampled rows, rich in hits. Any-hit rate of the full collection: about 2.7%. Unless noted, the call rests on the fitted dose curve; in most records, active means well fitted inhibition curve with a large enough effect; inconclusive means small, poorly fitted or top-dose-only effect; inactive means no such curve, though single readings can be large or run the other way.

SMILES | IP6K1 inhibitor | KDM5B inhibitor | IP6K1 conf
Oc1ccccc1CN1CCNc2cnc(-c3ccccc3)cc2C1 | - | ? | .
Cc1ccc(NC(=O)C(NS(=O)(=O)c2ccc3c(c2)CCC(=O)N3)c2ccccc2)cc1C (stereo unspecified) | -32 | ? | -
O=C(CCC(=O)c1ccc(Cl)cc1)OCC(=O)c1ccc([N+](=O)[O-])cc1 | . | - | .
CCC(C(=O)NCc1ccccc1OC)n1nc(C)n2c(cc3sccc32)c1=O (stereo unspecified) | -85 | - | -
CCOc1ccc(C(=O)N2CC(COC)C3(CCNCC3)C2)cc1OCC (stereo unspecified) | - | - | .
Cc1cc(N2CCNC(c3ccccc3)C2)n2nc(C)c(C)c2n1 (stereo unspecified) | - | - | .
CCOc1ccc2oc(=O)cc(CN3CCN(C(=O)c4cccc(Cl)c4)CC3)c2c1 | -29 | ? | -
O=C1Nc2ccc(-c3ccc4c(c3)OCO4)cc2C(=O)N2CC[C@H](NC(=O)N3CCOCC3)[C@@H]12 | - | - | .
Cc1cc(C)cc(Nc2nc(NC3CCCCCC3)nc3c2cnn3-c2ccccc2)c1 | . | - | .
O=C(Nc1ccc(F)cc1)c1ccc2nc(-c3ccnc(Cl)c3)oc2c1 | - | . | .
O=C(O)COCC(=O)N[C@H]1CCN2C(=O)c3cc(-c4ccc(Cl)cc4)ccc3NC(=O)[C@H]12 | - | ? | .
CC(C)c1nnc(NC(=O)c2nc(S(=O)(=O)Cc3ccccc3)ncc2Cl)s1 | - | ? | .
COCC(=O)N1CCC2(CC1)OCCN2S(=O)(=O)c1c(C)cc(C)cc1C | . | - | .
Cc1nn(-c2ccccc2)c2c1C(C)N(C1CCN([S+](C)(=O)[O-])C1)C2=O (stereo unspecified) | - | . | .
Cc1nc(-c2ccc(OCC(C)C)c(C#N)c2)sc1C(=O)O | -49 | . | 6.5µM
Cc1cc(CNC(=O)c2ccc(S(N)(=O)=O)cc2)c2[nH]c(C)c(C)c2c1 | - | ? | .
N#Cc1c(Cl)nc(N/N=C/c2ccc([N+](=O)[O-])cc2)c(Cl)c1Cl | . | - | .
COc1cccc(CNc2ncc(-c3ccc(Br)cc3)n2C)c1 | -35 | ? | ?
Cc1ccc([N+](=O)[O-])c(Oc2ncnc3c2oc2ccccc23)c1 | -29 | - | -
CS(=O)(=O)c1ccc(F)c(NCc2ccccc2F)c1 | . | - | .
Cc1nn(-c2ccccc2)c2c1C(C)N(C1CCCN(C(=O)c3cccnc3)C1)C2=O (stereo unspecified) | - | . | .
CC(C)CNC(=O)c1ccc2nc(-c3cccnc3)oc2c1 | - | . | .
COc1ccccc1-c1ccc(CN2CCCCC2C(=O)NCc2ccccc2F)cc1 (stereo unspecified) | - | . | .
CC(C)(C)Sc1ccc(Cl)nn1 | . | - | .
CSc1ccc(Cl)c(C(=O)Nc2cc(F)ccc2C)c1 | . | - | .
SMILES | IP6K1 inhibitor | KDM5B inhibitor | IP6K1 conf
CCOc1ccc(C2C(C(=O)c3sc(C)nc3C)=C(O)C(=O)N2CCN2CCOCC2)cc1 (stereo unspecified) | . | - | .
COc1ccc(-c2cc3nc4c(c(=O)n3[nH]2)CN(C(=O)c2ccc(C)cc2)CC4)cc1 | - | ? | .
CCn1c(CO)nnc1C1CC(NC(=O)c2scc3c2CCCC3)C1 (stereo unspecified) | - | - | .
COc1ccccc1Cn1c(C2CC(=O)N(c3ccccc3OC)C2)nc2ccccc21 (stereo unspecified) | -43.1 | ? | -
CNC(=O)c1cc(C2CC2)nc2c1c(C1CCCN(C(=O)c3cccc(Cl)c3)C1)nn2C (stereo unspecified) | - | . | .
CC[C@H](C)[C@H](N)C(=O)N1CCC2(CCC(=O)N(Cc3ccccc3)C2)CC1 | -39 | - | -
Cc1c[nH]cc1C(=O)OCC#Cc1ccccc1 | . | - | .
COc1cncc(Nc2cnc3ccc(-c4ccccc4)nn23)c1 | -36 | ? | ?
Fc1ccccc1NC(=S)N(Cc1ccccc1)Cc1ccccc1 | . | - | .
CCN(CC)CCN(CC(C)C)C(=O)c1sccc1C | . | - | .
CC1c2cc3c(cc2CCN1S(=O)(=O)c1ccc(Cl)c(C(F)(F)F)c1)OCCCO3 (stereo unspecified) | . | - | .
O=C(NCc1nnc2cc(-c3nc(C4CC4)no3)ccn12)c1ccc(Cl)cc1 | - | ? | .
CC(Oc1ccc(Cl)cc1Cl)c1nc(-c2ccncc2)no1 (stereo unspecified) | . | - | .
CCc1cccc2c(C(CC(=O)NCCc3ccc(OC)c(OC)c3)c3ccccc3OC)c[nH]c12 (stereo unspecified) | - | - | .
COc1ccc(-c2ocnc2C(=O)Nc2ccc(F)cc2)cc1 | . | - | .
O=C(Nc1ccccc1-c1cn2c(CN3CCNCC3)csc2n1)c1cnc2ccccc2n1 | -28.5 | . | ?
C=CCNC(=O)CN1CN(c2ccccc2)C2(CCN(C(=O)NCc3ccccc3)CC2)C1=O | - | - | .
CCc1ccccc1Nc1nn2c(=O)c3ccc(C(=O)NCc4ccccc4Cl)cc3nc2s1 | -26 | - | -
COc1ncccc1-c1cnc2[nH]cc(CC(N)=O)c2c1 | -29.2 | 31.6µM | ?
CN(C)CC(=O)Nc1ccc2n(c1=O)C[C@H]1C[C@@H]2CN(C(=O)c2ccc(-c3ccccc3)cc2)C1 | - | - | .
CCc1noc(-c2cccn3c(CNC(=O)c4ccc(OC)cc4)nnc23)n1 | - | ? | .
O=C(NCc1ccc2c(c1)OCO2)c1nc(-c2ccc(F)cc2)c2cnccn12 | - | ? | .
COc1ccc(NC(=O)c2[nH]nc3c2CSc2ccccc2-3)c(OC)c1 | -44 | - | -
COc1cc(-c2nc(-c3nonc3N)no2)cc(OC)c1OC | . | - | .
CCCCn1c(=O)c(C(=O)NCc2ccc(F)cc2)nc2cccnc21 | - | . | .
SMILES | IP6K1 inhibitor | KDM5B inhibitor | IP6K1 conf
O=C(NC1CCCC1)c1ccc2c(c1)n(Cc1cccc(F)c1)c(=O)c1ccnn12 | - | ? | .
CCNc1ncc(C(=O)N2CCCC(Nc3ccc(OC)cc3)C2)cn1 (stereo unspecified) | - | - | .
CCOc1ccccc1NC(=O)Cn1nc2c3cc(F)ccc3n(Cc3cccc(C)c3)cc-2c1=O | -34 | - | -
COc1ccc(-n2cc(-c3ccccc3)c3c(NC4CCCCC4)ncnc32)cc1 | -25 | ? | ?
CCCc1c(C)nc(Nc2nc(C)c3cc(C)ccc3n2)[nH]c1=O | . | - | .
O=C(CN1CCCC1)N[C@H]1CC[C@H](Nc2nccc(-c3cccnc3)n2)C1 | - | ? | .
CC(=O)Nc1ccc(-n2c(CCC(=O)O)ccc2-c2ccc(Br)cc2)cc1 | -41 | ? | -
O=C(Nc1ccc(Cl)cc1)NC1CCN(CCn2nc3n(c2=O)CCCC3)C1 (stereo unspecified) | - | . | .
COc1cncc(Nc2cnc3ccc(-c4cccc(CO)c4)nn23)c1 | - | - | .
O=C(Nc1ccc2nc3n(c(=O)c2c1)CCCCC3)c1cccc(C(F)(F)F)c1 | -25 | - | -
CCC(C)(C)C(=O)NCc1ccc(OC)cc1 | . | - | .
O=C(Cc1c[nH]c2ccccc12)N1CCN(C(=O)NCCc2ccccc2)CC1 | . | - | .
CNC(=O)c1ccccc1Nc1cc(Nc2ccc(N3CCOCC3)cc2OC)ncc1C(F)(F)F | -52.9 | . | ?
Cc1cc(SCc2sc(-c3ccc(C(F)(F)F)cc3)nc2C)ccc1OCC(=O)O | -29 | . | 10µM
CC(c1nnc(SCC(=O)Nc2ccc(Cl)cc2)n1C)N1C(=O)COc2ccccc21 (stereo unspecified) | . | - | .
NC(=O)Cc1c[nH]c2ncc(-c3ccccc3C(F)(F)F)cc12 | -34.0 | ? | ?
CC(C)(C)CC(=O)Nc1nc2c(s1)C[C@@H]1[C@](C)(CO)[C@H](O)CC[C@@]1(C)[C@@H]2CC(=O)NCc1ccccc1 | - | - | .
